target: VAX1 (Homo sapiens, UniProt Q5SQQ9 86-172, T142I); assay: PBM; 200 nM protein, PBS; details: dsDNA, one strand shown
Sequence (Q5SQQ9 86-172 T142I): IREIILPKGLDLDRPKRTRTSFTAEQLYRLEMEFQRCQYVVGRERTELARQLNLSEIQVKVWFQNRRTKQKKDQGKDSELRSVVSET

Sequence	binding signal
CCGGTGCG	7.11 upbm affinity estimate (log intensity, higher = more binding, comparable within an allelic series)
CGCTGCCG	7.05 upbm affinity estimate (log intensity, higher = more binding, comparable within an allelic series)
AACTTTAA	9.35 upbm affinity estimate (log intensity, higher = more binding, comparable within an allelic series)

target: CRX (Homo sapiens, UniProt O43186 26-111, R41L); assay: PBM; 200 nM protein, PBS; details: dsDNA, one strand shown
Sequence (O43186 26-111 R41L): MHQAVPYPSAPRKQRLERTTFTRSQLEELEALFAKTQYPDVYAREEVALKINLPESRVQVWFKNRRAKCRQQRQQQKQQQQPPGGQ

Sequence	binding signal
GACAACCA	8.21 upbm affinity estimate (log intensity, higher = more binding, comparable within an allelic series)
GGGATTAC	13.2 upbm affinity estimate (log intensity, higher = more binding, comparable within an allelic series)
GCGCACGC	8.29 upbm affinity estimate (log intensity, higher = more binding, comparable within an allelic series)
CCGGTGCG	8.27 upbm affinity estimate (log intensity, higher = more binding, comparable within an allelic series)
GAAGATTA	12.5 upbm affinity estimate (log intensity, higher = more binding, comparable within an allelic series)
CGCTGCCG	8.04 upbm affinity estimate (log intensity, higher = more binding, comparable within an allelic series)
ACCTCCCA	8.28 upbm affinity estimate (log intensity, higher = more binding, comparable within an allelic series)
TGGATTAA	13.2 upbm affinity estimate (log intensity, higher = more binding, comparable within an allelic series)
CGGATTAA	13.7 upbm affinity estimate (log intensity, higher = more binding, comparable within an allelic series)
AGGATTAA	13.5 upbm affinity estimate (log intensity, higher = more binding, comparable within an allelic series)
CGGGATTA	13.3 upbm affinity estimate (log intensity, higher = more binding, comparable within an allelic series)
ATAATCCC	13.7 upbm affinity estimate (log intensity, higher = more binding, comparable within an allelic series)
AGGATTAC	13 upbm affinity estimate (log intensity, higher = more binding, comparable within an allelic series)
TAATCCTA	13.3 upbm affinity estimate (log intensity, higher = more binding, comparable within an allelic series)
AGTTAATC	12.4 upbm affinity estimate (log intensity, higher = more binding, comparable within an allelic series)
ATAATCCG	13.9 upbm affinity estimate (log intensity, higher = more binding, comparable within an allelic series)
AGATTATC	13.2 upbm affinity estimate (log intensity, higher = more binding, comparable within an allelic series)
CTAATCCC	13.4 upbm affinity estimate (log intensity, higher = more binding, comparable within an allelic series)
ATAGATTA	12.3 upbm affinity estimate (log intensity, higher = more binding, comparable within an allelic series)
ATAATCTC	13.1 upbm affinity estimate (log intensity, higher = more binding, comparable within an allelic series)

Sequence	binding signal
AGATTAAG	12.6 upbm affinity estimate (log intensity, higher = more binding, comparable within an allelic series)
AGATTAAT	12.5 upbm affinity estimate (log intensity, higher = more binding, comparable within an allelic series)
GGAGATTA	13.1 upbm affinity estimate (log intensity, higher = more binding, comparable within an allelic series)
TAATCCCA	13.3 upbm affinity estimate (log intensity, higher = more binding, comparable within an allelic series)
CCTCTGAC	8.19 upbm affinity estimate (log intensity, higher = more binding, comparable within an allelic series)
CTGGATTA	12.9 upbm affinity estimate (log intensity, higher = more binding, comparable within an allelic series)
CCTAATCC	13.2 upbm affinity estimate (log intensity, higher = more binding, comparable within an allelic series)
ACGGATTA	13.5 upbm affinity estimate (log intensity, higher = more binding, comparable within an allelic series)
AGAGATTA	13 upbm affinity estimate (log intensity, higher = more binding, comparable within an allelic series)
AGGGATTA	13.7 upbm affinity estimate (log intensity, higher = more binding, comparable within an allelic series)
ATAATCCA	13.3 upbm affinity estimate (log intensity, higher = more binding, comparable within an allelic series)
GATTAAGC	12.6 upbm affinity estimate (log intensity, higher = more binding, comparable within an allelic series)
GGATTAAA	13.4 upbm affinity estimate (log intensity, higher = more binding, comparable within an allelic series)
GGATTACC	13.3 upbm affinity estimate (log intensity, higher = more binding, comparable within an allelic series)
AAGGATTA	13.4 upbm affinity estimate (log intensity, higher = more binding, comparable within an allelic series)
GGCTTAAC	12.1 upbm affinity estimate (log intensity, higher = more binding, comparable within an allelic series)
GAGATTAA	12.8 upbm affinity estimate (log intensity, higher = more binding, comparable within an allelic series)
CGTAATCC	13.2 upbm affinity estimate (log intensity, higher = more binding, comparable within an allelic series)
GAGGATTA	13.4 upbm affinity estimate (log intensity, higher = more binding, comparable within an allelic series)

target: VAX1 (Homo sapiens, UniProt Q5SQQ9 86-172, K157R); assay: PBM; 200 nM protein, PBS; details: dsDNA, one strand shown
Sequence (Q5SQQ9 86-172 K157R): as the sequence (Q5SQQ9 86-172 T142I) above, with I57T, K72R counted along it

Sequence	binding signal
CCGGTGCG	7.12 upbm affinity estimate (log intensity, higher = more binding, comparable within an allelic series)
CGCTGCCG	6.97 upbm affinity estimate (log intensity, higher = more binding, comparable within an allelic series)
AACTTTAA	9.35 upbm affinity estimate (log intensity, higher = more binding, comparable within an allelic series)

From article PMC11006913
